This note sets out measurements from PubChem BioAssay (NCI).

What all share (assay): NCI-60 one-dose screen, 48 h (100 = growth as untreated, 0 = no growth, -100 = all killed)
Experiment [1] deals with HCT-15 colon. The note with it: 10 µM unless noted.
Experiment [2] relates to HT29 colon. As to conditions: 10 µM unless noted.
For experiment [3], the system named is SNB-75 CNS. As to conditions: 10 µM unless noted.
The test system of experiment [4] is SNB-19 CNS. The note with it: 10 µM unless noted.
In experiment [5] the test system is U251 CNS. As to conditions: 10 µM unless noted.
Experiment [6] relates to PC-3 prostate. As to conditions: 10 µM unless noted.
The test system of experiment [7] is SK-MEL-5 melanoma. The note with it: 10 µM unless noted.
Experiment [8] concerns UACC-62 melanoma. The note with it: 10 µM unless noted.
Experiment [9] has as its system LOX IMVI melanoma. The note with it: 10 µM unless noted.
The subject of experiment [10] is SK-MEL-28 melanoma. As to conditions: 10 µM unless noted.
Experiment [11] deals with SK-MEL-2 melanoma. The note with it: 10 µM unless noted.
In experiment [12] the test system is EKVX NSCLC. As to conditions: 10 µM.
The test system of experiment [13] is SN12C renal. As to conditions: 10 µM unless noted.
In experiment [14] the test system is UO-31 renal. The note with it: 10 µM unless noted.
In experiment [15] the test system is TK-10 renal. As to conditions: 10 µM unless noted.
Experiment [16] deals with ACHN renal. As to conditions: 10 µM unless noted.
Experiment [17] has as its system A498 renal. The note with it: 10 µM unless noted.
In experiment [18] the test system is CCRF-CEM leukemia. The note with it: 10 µM.
For experiment [19], the system named is MOLT-4 leukemia. The note with it: 10 µM unless noted.
Experiment [20] has as its system CAKI-1 renal. The note with it: 10 µM unless noted.

The structures appear in SMILES notation. This is part of a sample that, as a whole, favours compounds with a hit. Of some 83,000 tested, about 20% had one in any assay.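 Cells were grown in 96-well plates and exposed to the test compound at a single concentration for 48 hours; results are reported as percent growth, with values below 10 considered active.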 Values without a mark were called inactive. Activity calls are given as the source filed them.

For the compound `CC1=NN(c2cccc(Cl)c2)C(=O)/C1=C\c1cn(-c2nc(N3CCOCC3)nc(N3CCOCC3)n2)c2ccccc12`, the growth in experiment [1] is 107%; in experiment [2], 95.4%; in [3] it was 86.4%; in experiment [4], 103%; in experiment [5] it was 110%; in [6], 93%. Moreover, the growth is 101% in experiment [7]; 103% in experiment [8]; 95.7% in experiment [9]; 116% in experiment [10]; 110% in experiment [11]; 105% in experiment [12]. Moreover, the growth was 104% in experiment [13]; 83.3% in [14]; 93.4% in [15]; 103% in [16]; 116% in experiment [17]; 100% in experiment [18]. Moreover, the growth in [19] is 106%.
Consider `CCOC(=O)NC1=NCC(C)(C)S1`, for which the growth was 104% in [1]; 91.3% in experiment [2]; 91.2% in [3]; 98.1% in experiment [4]; 101% in [5]; 93.6% in experiment [6]. Also, the growth in [7] is 98.3%; in [8], 93.6%; in experiment [9], 94.4%; in [10], 99.9%; in experiment [11], 102%; in experiment [12], 98.2%. In addition, the growth in experiment [13] was 93.8%; in experiment [14], 86.9%; in [15], 98.4%; in [16], 107%; in experiment [20], 99.7%; in [17], 68.4%. The growth in experiment [18] is 98.4%; in experiment [19], 83.8%.
`COc1cccc(CNC(=O)c2cccc(C3CC(=O)c4c(cc(OC)c(OC)c4OC)O3)c2)c1` (stereo not given): the growth in experiment [1] is 43.5%; in experiment [2], 68%; in experiment [3], 27.7%; in [4], 51.2%; in experiment [5], 49.3%; in experiment [6] it was 20.8%. Also, the growth in experiment [7] was 59.4%; in [8], 24.3%; in [9], 44.9%; in experiment [10], 65.7%; in experiment [11] it was 38.5%; in [12] it was 72.4%. The growth in experiment [13] is 72.7%; in experiment [14], 51.6%; in experiment [15] it was 87.7%; in [16], 47.9%; in experiment [20], 77.3%; in experiment [17] it was 81.7%. For the same compound, the growth in [18] was 13.3%; in experiment [19], 67%.
As to `CCC(CCCN1C(=O)c2ccccc2C1=O)Nc1cc(OC)cc2cccnc12` (stereo not given), the growth was 92.4% in experiment [1]; 105% in experiment [2]; 93% in experiment [3]; 106% in experiment [4]; 101% in [5]; 86.9% in [6]. The growth in [7] was 89.9%; in experiment [8], 82.6%; in [9] it was 93.5%; in [10], 111%; in experiment [11], 97.8%; in experiment [12], 97.2%. For the same compound, the growth is 99.3% in experiment [13]; 94.8% in experiment [14]; 136% in [15]; 103% in [16]; 111% in experiment [20]; 84.3% in experiment [17]. For the same compound, the results for the growth in experiment [18] and in experiment [19] were 84.5% and 73.8%, respectively.
With `O=C(/C=C\c1ccccc1Cl)c1ccccc1`, the growth in [1] was 89.9%; in experiment [2], 92.3%; in experiment [3], 86.7%; in experiment [4], 94.9%; in experiment [5] it was 79.3%; in experiment [6] it was 93.8%. Further, the growth in experiment [7] is 92.2%; in [8], 89.7%; in [9] it was 82.1%; in experiment [10], 110%; in experiment [11] it was 128%; in experiment [12], 96.4%. Further, the growth in [13] was 102%; in experiment [14] it was 71.5%; in [15] it was 111%; in [16], 92.5%; in [20], 90.8%; in experiment [18], -16.3% (active). For the same compound, in [19], the growth was 91.8%.
As for `COc1ccc(-c2cn3ccnc3c(-c3ccc4ncn(C5CCCCC5)c4c3)n2)cc1`, the growth was 21.2% in experiment [1]; 7.49% (active) in experiment [2]; -26.3% (active) in [3]; 31.6% in experiment [4]; 19.1% in experiment [5]; 4.78% (active) in [6]. The growth is 7.7% (active) in experiment [7]; 34.8% in experiment [8]; 30.4% in experiment [9]; 52.3% in [10]; 5.74% (active) in experiment [11]; 43.4% in experiment [12]. The growth was 36.4% in experiment [13]; 38.5% in experiment [14]; 81.5% in experiment [15]; 39% in experiment [16]; -12.3% (active) in experiment [17]; 6.73% (active) in [18]. Also, in experiment [19], the growth is 17.2%.
Regarding `COc1cc2cc3cc4cc(OC)c(OC)cc4c(C)[n+]3cc2cc1OC` (tested in a mixture with another compound), the growth in experiment [1] was 91.8%; in experiment [2], 79.2%; in experiment [3] it was 73.1%; in experiment [4], 96.2%; in [5], 76.9%; in [6], 67.8%. In addition, the growth is 82.4% in [7]; 84.3% in experiment [8]; 84.4% in experiment [9]; 116% in experiment [10]; 69.5% in experiment [11]; 60.8% in experiment [12]. Further, the growth in experiment [13] was 85.7%; in experiment [14], 59.6%; in experiment [15], 117%; in experiment [16], 95.2%; in experiment [17] it was 93.6%; in [18], 51.8%. For the same compound, the growth in [19] was 40.1%.
For `OC(c1ccccc1)(c1ccccc1)C(F)(F)F`, the growth in experiment [1] was 107%; in experiment [2], 103%; in experiment [3] it was 111%; in experiment [4], 113%; in [5], 109%; in [6], 88.4%. The growth in experiment [7] is 109%; in experiment [8], 102%; in experiment [9], 105%; in experiment [10] it was 117%; in experiment [11], 97.7%; in [12], 102%. Further, the growth is 94.9% in experiment [13]; 98.1% in [14]; 95.7% in experiment [15]; 94.8% in [16]; 97.8% in [20]; 84.7% in experiment [18]. The growth in experiment [19] is 102%.
